# Not all results are given here.
# aSyn UTR act: Activators working through SNCA 5'UTR binding (MLPCN); alpha-synuclein 5'UTR reporter, activators screen; activity score, % (tested at 7.5 µM), hits read low; 7.1% of 300,000 active; in the data active means activity score below about -60%
# Starred values were filed as active, the others as inactive.
SMILES,aSyn UTR act
Cn1ccs/c1=N\C(=O)Nc1cccc(C(F)(F)F)c1,-109*
CSc1ccc(/C=N/NC(=O)c2sccc2C)cc1,-89*
O=C(NC1CC1)c1cc2c(s1)-c1ccccc1OC2,-82*
c1ccn(-c2ccc(N3CCOCC3)cc2)c1,-125*
CC1CCN(c2ccc(NC(=O)c3cccnc3)cc2)CC1,-149*
OCCN=C1CCCc2c1[nH]c1ccc(Br)cc21,62
CCOc1ccc(/C=N/n2cc(-c3ccccc3)[nH]c2=S)cc1,-65*
Cc1ccccc1NCC(=O)N/N=C/C(Br)=C/c1ccccc1,-66*
CC(=O)Nc1sc(N/N=C\c2ccc(O)cc2)nc1-c1cccs1,-100*
Cc1ccc(NC(=O)c2c(O)c3ccccc3n(C)c2=O)nc1,-98*
O=C1c2ccccc2C(=O)C1c1nccc2ccccc12,99
O=C(O)c1ccc(Cn2nnc3sc4c(c3c2=O)CCCC4)cc1,-151*
CN1CCN(/N=C/c2ccc(Br)cc2)CC1,-118*
Cc1cc(C(=O)CN2C(=O)C(=O)N(Cc3ccccc3)C2=O)c(C)n1-c1ccc2c(c1)OCCO2,-74*
N#C/C(C(=O)N1CCCCC1)=C1\Nc2ccccc2S1,-104*
Clc1ccc(-c2nnc(CCc3ccccc3)o2)c(Cl)c1,-155*
O=C(N=Nc1c(O)n(C2OC(=O)c3ccccc32)c2ccccc12)c1ccco1 (centres undefined),-110*
S=C(Nc1ccc(Cl)cc1)NC1CCCCC1,-73*
Cc1ccnc(NC(=S)NC(=O)c2cccs2)c1,-270*
Cc1cc(C(=O)CN2CCCC(C)C2)c(C)n1-c1ccc(F)cc1 (centres undefined),-126*
NC(=O)c1c(NC(=O)c2ccncc2)sc2c1CCCC2,-121*
CCc1ccc(-c2cc(C(=O)Nn3cnnc3)c3ccccc3n2)cc1,74
COc1cc(C2=NOC(C(=O)Nc3ccc(C(C)=O)cc3)C2)cc(OC)c1OC (centres undefined),-80*
NC(=O)Cn1c(=O)n(Cc2ccco2)c(=O)c2c3c(sc21)CCCCC3,-80*
Cc1c(Cl)cccc1NC(=S)N=Nc1c(O)n(CN2CCOCC2)c2ccccc12,64
SMILES,aSyn UTR act
O=[N+]([O-])c1cccc(NN=Nc2ccccc2)c1,-129*
CC(=O)Nc1ccc2nc3ccccc3nc2c1,-82*
Nc1c(C(=O)NCC2CCCO2)c2nc3ccccc3nc2n1-c1ccccc1 (centres undefined),61
Cc1ccc(-n2nc3c(N4CCC(C(=O)NCCc5ccccc5C)CC4)nnc(C)c3c2C)cc1,72
O=C(COc1ccccc1)NC1CCCCCCC1,-67*
CCSc1nc(-c2ccccc2)nc(C(Cl)Cl)n1,123
CCOC(=O)c1cc(-c2ccc(N)cc2)sc1N,-76*
CC(=O)c1sc(Nc2nc3ccc(F)cc3s2)nc1C,-216*
CCOC(=O)c1sc(NC(=O)C(C)(C)C)cc1C,-166*
CCOC(=O)C1(Cc2ccccc2C)CCCN(C(=O)c2sccc2C)C1 (centres undefined),-70*
CC(C)c1cc(C(=O)NCCc2ccccc2)no1,-201*
O=C(Nc1ccc(Br)cc1)C1OCCc2ccccc21 (centres undefined),-84*
COc1ccc(Nc2ccnc(Nc3ccc(OC)cc3)n2)cc1,-120*
CCCc1nc2c(sc3nc4c(cc32)COC(C)(C)C4)c(=O)n1Cc1ccco1,-65*
CCOC(=O)c1ccc(NCc2nc3ccccc3n2C)cc1,-172*
N#Cc1ccccc1NC(=O)c1ccc2c(c1)OCCO2,-94*
CC(C)c1ccc(Nc2nc(CC(=O)O)cs2)cc1,-77*
COc1ccc(C2=NN3C(C2)c2ccccc2OC32C(=O)N(C)c3ccccc32)cc1 (centres undefined),-131*
O=C(Nc1cccc(Cl)c1N1CCCC1)c1cccc(-c2cc3ccccc3oc2=O)c1,-101*
COc1cccc(-c2nnc3sc(-c4ccco4)nn23)c1,-95*
COCn1c(-c2ccc(OC)c(OC)c2)nc2ccccc21,-106*
Cc1ccc(C(=O)NNC(=O)CCCN2C(=O)/C(=C/c3ccccc3Cl)SC2=S)cc1,69
CN(C(=O)/C=C/c1ccccc1)C1CCCCC1,-98*
O=c1cccc2n1Cc1cc3ccccc3nc1-2,-152*
CC1CCN(c2oc(-c3ccc(F)cc3)nc2C#N)CC1,-67*
SMILES,aSyn UTR act
Cc1ccnc(Nc2nc(-c3ccc(O)c(O)c3)cs2)c1,-148*
CCCCOc1ncnc2c1[nH]c1ccc(OC)cc12,-214*
COCc1cc(C)nc(SCC(=O)Nc2ccc(C)c(C)c2)c1C#N,-136*
N/C(=N\OC(=O)c1ccc2c(c1)OCO2)c1ccncc1,-102*
O=C(Nc1ccc(Cl)c(Cl)c1)Nc1ccccc1O,-105*
Cc1cccnc1Nc1nc(-c2ccc(O)cc2)cs1,-231*
COc1cc(/C(C)=N/Nc2ccc(C(=O)O)cc2)cc(OC)c1OC,-101*
COc1ccc(-c2cc(C(=O)Nc3ccc(C)c(N)c3)c3ccccc3n2)cc1,-82*
O=C(OCc1ccc(Cl)c(Cl)c1)c1ccc[nH]1,-82*
COc1ccccc1N=C1NC(=O)/C(=C/c2ccc(N(C)C)cc2)S1,-194*
Nc1nnnn1/N=C/C=C/c1ccccc1,-115*
O=C(Nc1nnc(-c2ccccc2F)s1)C1CCCO1 (centres undefined),-181*
CCCC1c2ccc(C)n2CCN1C(=O)Nc1ccccc1Cl (centres undefined),-120*
COCC1CCN(C(=O)c2cc(COc3ccccc3SC)on2)C1 (centres undefined),-79*
O=c1cc(-c2ccccc2)oc2ccc(O)cc12,-90*
O=C(N/N=C/c1ccccc1F)c1csc2c1CCCC2,-235*
N#Cc1c(N)n(C2CCCCC2)c2nc3ccccc3nc12,62
O=C(Cn1cnc2ccccc2c1=O)c1ccc(Cl)cc1,-90*
CCCc1nn(C)c(C(=O)Nc2ccc(CC)cc2)c1Cl,-74*
O=C1C=C(N2CCCCC2)c2ccccc2C1=O,122
CC(C)(C)n1ncc2c(=O)n(CC(=O)NCc3ccccc3Cl)cnc21,-90*
OCc1ccccc1OCCOc1ccc(Cl)c2cccnc12,-95*
CCC(CC)c1nnc(NC(=O)C2COc3ccccc3O2)s1 (centres undefined),-72*
COC(=O)c1ccc(COC(=O)CNC(=O)c2ccc(-c3ccccc3)cc2)cc1,-87*
COc1ccc(NC(=O)Nc2cccc(Cl)c2Cl)c(OC)n1,-72*
SMILES,aSyn UTR act
COc1ccc2nc(NC(=O)CSc3nnc(-c4ccoc4C)n3C)sc2c1,-134*
COc1cccc(C(=O)NNC(=S)NC2CCCCC2)c1,-64*
c1ccc(OCc2nnc(-c3ccccc3)o2)cc1,-129*
Cc1cnc(C(=O)Nc2ccccc2F)cn1,-91*
CN(C)c1ccc(/C=C2\CCCCC2=O)cc1,-104*
COc1cc2c(cc1NC(=O)C(C)Sc1cccc[n+]1[O-])oc1ccccc12 (centres undefined),-241*
N/C(=N\OC(=O)c1cccc(Br)c1)c1ccccc1,-305*
CCOc1ccc(C(=O)Nc2c(C(N)=O)oc3ccccc23)cc1,-115*
CS(=O)(=O)N1CCc2cc(C(=O)Nc3ccc(Br)cc3)ccc21,-77*
O=C(c1ccc(F)cc1)N1CCC(c2ccccc2)C1 (centres undefined),-84*
CCc1ccc(-c2nnn(CCC(=O)OC)n2)cc1,77
Cc1[nH]n(-c2ccccc2)c(=O)c1N=Nc1ccccc1O,50
Cc1ccc(NC(=O)c2ccc3ccccc3n2)cc1S(=O)(=O)N(C)C,-121*

# High-throughput results from PubChem BioAssay.
